This passage reports activation results from PubChem BioAssay (NCATS).

Results filed as inconclusive are left out. The source made the active and inactive calls. The call rests on the fitted dose curve; in most records, active means well fitted activation curve with a large enough effect; inconclusive means small, poorly fitted or top-dose-only effect; inactive means no such curve, though single readings can be large or run the other way.

Cellular tumor antigen p53 (Homo sapiens), sequence (P04637 whole entry, looked up): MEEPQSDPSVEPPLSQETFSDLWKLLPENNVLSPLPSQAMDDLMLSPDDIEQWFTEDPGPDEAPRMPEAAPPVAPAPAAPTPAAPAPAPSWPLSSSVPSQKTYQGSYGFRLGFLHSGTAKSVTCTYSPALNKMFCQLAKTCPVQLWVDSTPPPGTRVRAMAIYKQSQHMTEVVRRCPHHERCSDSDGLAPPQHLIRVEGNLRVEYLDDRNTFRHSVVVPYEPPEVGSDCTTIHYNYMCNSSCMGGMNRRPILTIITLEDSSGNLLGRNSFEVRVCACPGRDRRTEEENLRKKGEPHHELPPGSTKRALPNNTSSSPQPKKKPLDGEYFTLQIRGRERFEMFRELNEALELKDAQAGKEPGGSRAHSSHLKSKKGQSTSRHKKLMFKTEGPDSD

The test concerns the target Cellular tumor antigen p53 (Homo sapiens) (UniProt P04637). The experiment in a line: Primary qHTS for small molecule compounds that upregulate eGFP-tagged delta133p53alpha (in N-terminal) cells. (AID 2060322).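 Further: series mostly up to about 56 µM; 0% = DMSO vehicle and 100% = reference activator; nearly all actives have a fitted effect of over 75% in size.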 The conditions noted are these: NCI-H358 eGFP-delta133p53alpha fluorescence, 24 h; activation: hits give high values. The procedure, abridged:
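NCI-H358 cells pre-induced 24 h with 10 ng/ml doxycycline to express N-terminal eGFP-delta133p53alpha, then dosed 24 h at 37C without doxycycline; fixed, Hoechst-stained, GFP intensity by laser scanning cytometry, normalized to DMSO (0%) and 57.5 uM 5-azacytidine (100%).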
(In general: Quantitative high-throughput screening tests each substance at several concentrations.)
As to `NC(=O)c1cc([N+](=O)[O-])cc([N+](=O)[O-])c1`, the activation was 0.837% (inactive). For `C[N+]1(CCF)[C@@H]2CC[C@H]1CC(OC(=O)C(O)(c1ccccc1)c1ccccc1)C2` (stereo partly drawn) the value was 5.08% (inactive). With `C1CCC(NC2CCCCC2)CC1`, the activation is 7.53% (inactive).
